According to the OligoGym collection:

target: MYO1F; experiment: pooled miR-30 sensor sort-seq; sequence = guide strand; conditions: shRNA
Note: reference of the scale not given here.

Sequence	sensor-assay potency score (higher = more potent)
TTCCGGTACATGTTGTCCGTGA	0.0719
TTGGCTTGTTTCTTGATCTTGG	0.371
TAGTGTGTCGCTGAAGGTGAGG	-0.748
TTGTTGTTGCGCACAGTCTTGG	-0.625
TAGCACTCAGAGTCTCACCAAA	-0.917
TTCTGGAAGATCTCGAAGCCGT	-0.863
TTCTTCACTTTCTCTCGCCCAA	-0.544
TTCTTGACAAAGACCTTGGTGC	0.169
TTGGCTGCCACTGTCTTCCCAG	-0.239

target: MYRIP; experiment: as above; conditions: shRNA

Sequence	sensor-assay potency score (higher = more potent)
TAACACAACAATAGTTGCTTTT	-1.01
TTATCTCTTATAAACACTCTAA	-0.392
ATCTTCTGCAGGATTGTCGTGG	-0.78
TTTTCGTATAATCTTCTGCAGG	-1.35
TTTTGCTCTTCTGTTTTCGTAT	-0.368
TTAAATAATAATTCCCACCTTC	0.152
ATTGCTAACTCGTACAGCCTGT	-0.149
TTTAATAGTAAATTAAATCTTT	-0.26
TGACACATAACACAGCATCAGC	-1.31
TTTTGCTTTGAATCACACCAAC	-1.21

target: MYST1; experiment: as above; conditions: shRNA

Sequence	sensor-assay potency score (higher = more potent)
TATTTCATGTACTTGAGGCAGT	0.803
TTGTCCACATACTTCACCTTGG	-0.263
TTGGTTGCGAGTGATCTTGCGC	-0.436
TTGATGGACAGTGTGCCCCGGA	-0.00673
TACAGCATCCTTCACTGTCTTG	-0.889
TTGACTTGCTTGTGCTTGGGGG	0.169
TACTTGAGGCAGTACTCGCAGA	-0.834
TTTGCCATCAACTTCGTGCACG	-0.42
TTGCGGTAGATCTCTTTCCCGG	-0.991
TACTTGACCATATTGAGGGATT	-1.22
TACTTCTCTGAGTTCTTCTGTA	0.544
TTTGAGGTGCTCCTCCACCAGC	-1.45

target: MYST4; experiment: as above; conditions: shRNA

Sequence	sensor-assay potency score (higher = more potent)
TTTGAGAACTGAGCCATCCTGA	0.202
TTATTTTCTGTATAGCTTCAAG	-0.855
TTCAGTAACGACATCCTTGTTT	-0.1
TATACAATAACTGAAATGCTAA	-0.972
TTTTCGATTGTACTTTTGCAGG	-1.34
TTGGCTTTTAGCACCATCTGGA	0.342
TTACAGACAACAATCGTTGCTT	0.972
TTACTGTTAGCACAACACTTGT	-0.946
TATTTCAGTATCATCATCCTGA	0.932
